Screening results (PubChem)
Cruzain inh noDet: blocks cruzain activity in detergent-free assay; Potency, µM, without a hit: max response, negative = inhibition, most hits filed as inhibitors; P25779; purified cruzain, Z-FR-AMC fluorescence, no detergent; 200,000 tested, 2.3% active; AID 1476;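 further: plate controls were enzyme without inhibitor for no effect and buffer without enzyme for full effect; nearly all actives have a fitted effect of over 40% in size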
Target sequence (P25779 123-467 limits assumed): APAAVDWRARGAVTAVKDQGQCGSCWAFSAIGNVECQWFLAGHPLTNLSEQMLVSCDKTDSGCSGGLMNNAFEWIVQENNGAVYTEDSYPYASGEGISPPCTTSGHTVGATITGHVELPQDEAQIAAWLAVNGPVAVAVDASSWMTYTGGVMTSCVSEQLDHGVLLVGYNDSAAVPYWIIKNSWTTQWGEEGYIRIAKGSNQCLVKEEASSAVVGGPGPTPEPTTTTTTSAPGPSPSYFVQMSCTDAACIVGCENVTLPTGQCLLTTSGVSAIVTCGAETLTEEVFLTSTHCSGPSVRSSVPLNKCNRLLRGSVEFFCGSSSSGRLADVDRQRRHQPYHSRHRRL
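Purified cruzain at 1.5 nM, pre-incubated 15 min with compound at room temperature in 100 mM sodium acetate pH 5.5, 5 mM DTT, 0.00005% Triton X-100. Reaction started with 2 uM Z-FR-AMC; AMC fluorescence increase over 60 s gives rate.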
Giardia FBPA inh: Giardia lamblia aldolase inhibition. A8B2U2. purified Giardia FBPA. Potency, µM (series often up to 59.6 µM), for the others: top-dose activity, negative = inhibition, usual class: inhibitors. 290,000 tested, 0.71% active. AID 2451; further: nearly all actives have a fitted effect of over 55% in size
Target sequence (A8B2U2 whole entry, looked up): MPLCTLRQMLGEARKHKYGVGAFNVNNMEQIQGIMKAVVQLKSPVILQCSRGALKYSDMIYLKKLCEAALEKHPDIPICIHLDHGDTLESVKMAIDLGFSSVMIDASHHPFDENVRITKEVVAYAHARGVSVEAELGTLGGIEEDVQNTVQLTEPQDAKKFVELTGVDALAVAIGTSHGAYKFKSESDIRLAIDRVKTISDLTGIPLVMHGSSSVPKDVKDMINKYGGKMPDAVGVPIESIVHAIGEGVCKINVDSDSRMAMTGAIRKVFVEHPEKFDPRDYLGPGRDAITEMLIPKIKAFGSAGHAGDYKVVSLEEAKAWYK
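Giardia FBPA (40 nM reagent) was preincubated 10 min at RT with compound (up to 57.5 uM final), then substrate plus GAPDH/TPI/NAD/arsenate coupling system with diaphorase/resazurin was added; resorufin fluorescence (525/598 nm) was read after 20 min.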
Cruzain Triton: cruzain (T. cruzi) inhibition with detergent; purified cruzain, Z-FR-AMC fluorescence, 0.01% Triton; Potency, µM, for inactives: max response, negative = inhibition, most hits filed as inhibitors; 200,000 tested, 0.43% active;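 further: plate controls were neutral wells for no effect and buffer without enzyme for full effect; nearly all actives have a fitted effect of over 40% in size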
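Detergent-containing run (0.01% Triton X-100) in acetate buffer pH 5.5 with 5 mM DTT: enzyme at 1.5 nM final, 15 min compound preincubation at room temperature, then 2 uM Z-FR-AMC substrate. Activity taken as 60 s fluorescence increase at 360/450 nm.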
* = called active by the depositor; ? = inconclusive; . = no result given; [ ] = remark or other dose. This is one part of a sample in which hits are shown more often than they occur. The call rests on the fitted dose curve; in most records, active means well fitted curve in the direction sought with a large enough effect; inconclusive means small, poorly fitted or top-dose-only effect, or another doubt; inactive means no such curve, though single readings can be large; an effect the other way counts as inactive or inconclusive. Unless noted, on the % scale 0 is the no-effect control and ±100 the full control effect; potency means the concentration at half of the fitted maximal effect.

SMILES	Cruzain inh noDet	Giardia FBPA inh	Cruzain Triton
O=C(O)C1CCN(c2nc(-c3ccccc3)nc3c2oc2ccccc23)CC1	?	28%	?
CC(C)n1c(=O)c2c(O)cc(=O)oc2c2ccccc21	25µM*	-3%	1%
Cn1c(=O)n(C)c2cc(/C=N/NC(=S)NCc3ccccc3)ccc21	?	-11%	11µM*
O=C(Nc1cccc2ccccc12)NC1CCCc2ccccc21 (stereo not drawn)	13µM*	0%	8%
O=C(N/N=C/c1cc2ccccc2nc1Cl)/C(=C/c1cccs1)NC(=O)c1ccccc1	25µM*	0%	-7%
CN1CCN(CCCBr)CC1	9%	.	-6%
COc1ccccc1C(=O)c1c(N)c(-c2nc(-c3ccccc3)cs2)c2ccccn12	10µM*	.	-5%
O=C(NCc1ccccc1Br)c1ccc(-n2cnc3cccnc32)cc1	3%	.	-8%
CSc1ccc2c(c1)c(CCN)c(C)n2Cc1ccccc1Cl	-9%	.	-1%
Cc1cccc(C(=O)NNc2ncnc3c2cnn3-c2ccc(C)c(Cl)c2)c1	10%	.	2%
CC(C)Oc1cccc(C(=O)Nc2ccc3oc(-c4ccccc4)nc3c2)c1	-12%	.	-4%
Cc1nc2ccn(Cc3cccs3)c(=O)c2cc1C(=O)N1CCN(c2ccccc2)CC1	29%	.	-8%
CCCCOC(=O)c1ccc(NC(=O)/C(C#N)=C/c2ccc(-c3ccccc3)o2)cc1	25µM*	.	-4%
Cc1ccc(-c2noc(CCC(=O)Nc3ccc(F)cc3Cl)n2)cc1	-16%	.	0%
Cc1ccc(OCc2nnc(NC(=O)Cc3cccs3)s2)cc1	?	5%	4%
C=C1CCN(C(CC(C)C)C(=O)NN2CCOCC2)S(=O)(=O)c2ccccc21 (stereo not drawn)	.	0%	.
Cc1cc(C)cc(NC(=S)/C(=C(\[O-])c2ccc(Cl)s2)[n+]2cccc(C)c2)c1	.	-29%	.
O=C(N/N=C/c1cccc(O)c1)c1ccccc1O	.	-4%	.
O=C(O)CCCc1ccc2ccccc2c1	5%	.	-2%
CCCOc1ccc(/C=N/Nc2cccc([N+](=O)[O-])c2)c(O)c1	?	2%	-5%
Cc1cccc2c1-c1sc(C(=O)NCCCN3CCN(c4cccc(Cl)c4)CC3)cc1CO2	25%	.	-2%
Cc1ccc(CSc2sc(C(=O)c3ccccc3)c(N)c2C#N)cc1	20µM*	-3%	-1%
COc1ccc2c(c1)C(c1ccc(C)cc1)CC(=O)O2 (stereo not drawn)	-9%	3%[89.2 µM]	-3%
CCn1cc2nc(SCC(=O)Nc3cc(OC)cc(OC)c3)n(Cc3ccc(Cl)cc3)c(=O)c2n1	11%	.	-6%
CCOC(=O)c1c(NC(=O)Cn2cnc3sc(C)c(-c4ccccc4)c3c2=O)sc(C)c1C	13µM*	-8%	-7%
SMILES	Cruzain inh noDet	Giardia FBPA inh	Cruzain Triton
c1ccc2c(c1)nc(Nc1ccc3c(c1)OCO3)c1nnnn12	25µM*	-4%	-2%
COC(=O)Nc1ccc(Cl)c(Cl)c1	.	-8%	.
O=C1N/C(=C/c2ccc(N3CCCC3)cc2)C(=O)N1c1ccccc1	3.2µM*	-3%	-6%
CCc1ccc(NC(=O)C2CCN(c3nnc(-n4c(C)ccc4C)s3)CC2)cc1	-1%	.	-5%
COC(=O)C1=C(C)N(Cc2ccccc2)C2=C3C(=O)CCCC3[C@@](O)(C(=O)OC)C(=O)N2C1c1ccccc1 (stereo partly drawn)	.	5%[12.9 µM]	.
CCOC(=O)c1oc2c(C)c(O)ccc2c(=O)c1-c1nncn1-c1ccccc1	-2%	-5%	0%
O=C(CCc1ccccc1)N/N=C/c1cc(Br)ccc1O	20µM*	-2%	-5%
CCOC(=O)C1=C(CSc2nc(-c3ccccc3)ccc2C#N)OC(N)=C(C#N)C1c1ccc(OC)cc1 (stereo not drawn)	16µM*	-17%	-4%
C#CCOCCOCCOCCNc1nc(N2CCN(C(=O)Cn3cc(CCCN=C(N)N)nn3)CC2)nc(N2CCN(C(=O)[C@H](C(C)C)n3cc(CCO)nn3)CC2)n1	6%	-6%	0%
CC(=O)OC[C@@H]1O[C@@H](O/N=C2/C[C@@H](O)[C@@H](O)[C@@H]3[C@@H]4C(=O)N(c5cccc(Oc6ccccc6)c5)C(=O)[C@H]4CC[C@@H]23)[C@H](OC(C)=O)[C@H](OC(C)=O)[C@@H]1OC(C)=O	.	1%[12.9 µM]	.
Cc1ccc(-c2csc(NC(=O)CSc3nnc4c(n3)[nH]c3ccccc34)n2)cc1	16µM*	1%	-10%
COc1cccc(/C=N/NC(=O)c2cc(-c3cccn3C)n[nH]2)c1	25µM*	-3%	1%
COc1ccc(-n2c(-c3ccc(Cl)cc3Cl)n[nH]c2=S)c(OC)c1	.	11%	.
Cc1ccc(C(=O)CC(=O)COc2ccc(Cl)cc2C)cc1	11%	-9%	-4%
Clc1ccc2nc(N3CCN(c4ccccc4)CC3)sc2c1	20µM*	3%	0%
COc1ccc(OC)c(NC(=O)c2ccc3c(=O)n(CCc4ccccc4)c(=S)[nH]c3c2)c1	10µM*	7%	1%
COc1cccc(-c2nn(-c3ccccc3)cc2C(=O)O)c1	-1%	14%	4%
O=C(O)c1ccccc1C(=O)Nc1cc2c(cc1Br)-c1ccccc1C2=O	-9%	.	-1%
CCN(C(=O)c1cc2c(=O)oc3ccc(C)cc3c2s1)c1ccccc1F	-13%	.	1%
CCOc1ccc(NC(=O)Cn2c(=O)c(CNc3ccccc3)cc3cc4c(cc32)OCCO4)cc1	-23%	.	-4%
CCN(CC)CC(C)CNC(=O)c1cc(-c2ccc(Br)s2)nc2ccccc12 (stereo not drawn)	9%	.	-6%
CCOC(=O)CN(C)C(=O)C1CC(CO[Si](C)(C)C(C)(C)C)=CN1C(=O)OC(C)(C)C (stereo not drawn)	.	-1%	.
CC(=O)c1cccc(NC(=O)c2sc(-n3nc(C)c(Cc4ccc5c(c4)OCO5)c3C)nc2C)c1	-4%	.	1%
Cc1cc(C(=O)CN2C(=O)NC(c3ccccc3)(c3ccccc3)C2=O)c(C)n1Cc1ccccc1	10µM*	-1%	-1%
CC(C)c1c(O)c(-c2cc3c(c(C(C)C)c2O)CCC2C(C)(C)CCC[C@@]32C)cc2c1CCC1C(C)(C)CCC[C@@]21C (stereo partly drawn)	-11%	10%	7%
COc1cc(N=C2C(=O)N3c4c(cccc42)C(C)=CC3(C)C)cc(OC)c1	-1%	-17%	-5%
